Assay results taken from ChEMBL document CHEMBL3988442, “University of Dundee, Small-Polar-MMV Screening Library” (2021).
For some of these results: Potency and affinity values are given separately.

Assays:
Parameters in all cases: scale not given: direction of the effect not stated beside the values
[1] = molecular target: Protein translocase subunit SecA (Escherichia coli (strain K12)) (UniProt P10408); test: Assay to Identify E. coli SecA ATPase Inhibitors; assay type: functional; settings: 30 µM
[2] = molecular target: T1, Ubiquitin-activating enzyme e1, putative (Leishmania donovani (strain BPK282A1)) (UniProt E9BSI1); test: Leishmania donovani Ubiquitin Activating Enzyme (LdE1); assay type: functional; settings: 30 µM
T1 sequence (whole entry): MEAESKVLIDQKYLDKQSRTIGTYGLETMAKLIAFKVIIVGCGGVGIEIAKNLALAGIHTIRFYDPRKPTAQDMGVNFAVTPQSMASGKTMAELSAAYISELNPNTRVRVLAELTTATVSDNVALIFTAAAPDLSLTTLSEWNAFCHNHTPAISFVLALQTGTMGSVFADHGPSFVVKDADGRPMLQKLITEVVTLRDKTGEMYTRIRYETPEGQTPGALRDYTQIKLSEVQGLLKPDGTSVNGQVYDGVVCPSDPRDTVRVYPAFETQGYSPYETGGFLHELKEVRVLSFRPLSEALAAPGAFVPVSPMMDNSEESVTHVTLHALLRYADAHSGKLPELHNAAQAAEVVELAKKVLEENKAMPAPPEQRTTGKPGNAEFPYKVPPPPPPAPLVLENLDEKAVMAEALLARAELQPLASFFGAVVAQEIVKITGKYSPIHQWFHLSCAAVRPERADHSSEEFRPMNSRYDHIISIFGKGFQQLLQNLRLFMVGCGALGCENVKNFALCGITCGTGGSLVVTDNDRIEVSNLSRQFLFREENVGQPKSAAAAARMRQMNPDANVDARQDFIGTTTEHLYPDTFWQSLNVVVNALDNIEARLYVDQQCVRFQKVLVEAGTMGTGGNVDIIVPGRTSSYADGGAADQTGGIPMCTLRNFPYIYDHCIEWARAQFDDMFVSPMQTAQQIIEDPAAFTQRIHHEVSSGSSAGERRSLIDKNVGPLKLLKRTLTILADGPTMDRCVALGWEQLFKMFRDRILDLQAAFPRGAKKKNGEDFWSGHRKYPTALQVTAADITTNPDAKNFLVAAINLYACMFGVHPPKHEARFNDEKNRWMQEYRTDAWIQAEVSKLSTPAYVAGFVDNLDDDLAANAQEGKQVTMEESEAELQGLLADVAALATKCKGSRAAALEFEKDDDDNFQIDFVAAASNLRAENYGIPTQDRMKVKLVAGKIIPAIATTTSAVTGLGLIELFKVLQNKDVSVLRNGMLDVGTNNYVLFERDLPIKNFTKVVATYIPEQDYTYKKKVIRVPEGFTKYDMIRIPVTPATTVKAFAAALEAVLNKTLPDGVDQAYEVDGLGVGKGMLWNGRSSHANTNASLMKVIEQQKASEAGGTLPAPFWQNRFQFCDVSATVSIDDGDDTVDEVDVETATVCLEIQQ

[3] = molecular target: AMP-activated protein kinase, AMPK (Homo sapiens) (UniProt P54646+O43741+P54619+Q9UGJ0+Q9Y478+Q13131+Q9UGI9); test: AMP-dependent Kinase enzyme assay. An in vitro enzyme assay that detects ADP turnover that is directly proportional to AMPK activity. This uses naive AMPK that is activated during the assay with MK-8722; assay type: functional; settings: 30 µM
[4] = molecular target: Sialic acid-binding Ig-like lectin 9 (Homo sapiens) (UniProt Q9Y336); test: Hs-Siglec9 ALPHAscreen SOP 20170721; settings: 10 µM
Trypanosoma cruzi = test: Trypanosoma cruzi phosphomannomutase and mannose-1-phosphate guanylyltransferase assay; assay type: functional; settings: 10 µM
[5] = molecular target: T2, Arginase-2, mitochondrial (Homo sapiens) (UniProt P78540); test: in vitro enzyme assay to detect the production of urea directly proportional to the activity of Arginase II; assay type: functional; settings: 33.3 µM; note: in the data most compounds retested in dose-response had high values
T2 sequence (whole entry): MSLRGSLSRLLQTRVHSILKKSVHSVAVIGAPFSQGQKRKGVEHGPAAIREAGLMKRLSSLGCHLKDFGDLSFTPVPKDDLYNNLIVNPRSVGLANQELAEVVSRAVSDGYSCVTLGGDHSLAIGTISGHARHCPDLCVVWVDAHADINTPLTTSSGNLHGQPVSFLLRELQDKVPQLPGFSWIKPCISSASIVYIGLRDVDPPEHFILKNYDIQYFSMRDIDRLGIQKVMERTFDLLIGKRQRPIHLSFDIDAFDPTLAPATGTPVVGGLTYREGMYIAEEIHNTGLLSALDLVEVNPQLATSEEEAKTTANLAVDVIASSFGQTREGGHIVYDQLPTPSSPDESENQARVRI

[6] = molecular target: T3, Proteasome subunit beta (Trypanosoma cruzi) (UniProt O96673); test: Trypanosoma cruzi proteasome chymotrypsin-like activity (TcProtChymo) assay.; note: in the data most compounds retested in dose-response had high values; assay type: functional; settings: 9.37 µM
T3 sequence (whole entry): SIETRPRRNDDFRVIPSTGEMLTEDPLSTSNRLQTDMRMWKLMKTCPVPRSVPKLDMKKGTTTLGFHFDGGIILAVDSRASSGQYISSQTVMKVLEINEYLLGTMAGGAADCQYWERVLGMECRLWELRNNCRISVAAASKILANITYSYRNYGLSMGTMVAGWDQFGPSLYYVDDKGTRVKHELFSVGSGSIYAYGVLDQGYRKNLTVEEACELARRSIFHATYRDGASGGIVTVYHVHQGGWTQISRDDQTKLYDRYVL

Homo sapiens = organism: Homo sapiens; test: To identify inhibition of the IFN signalling (Jak-Stat) pathway via expression of an eGFP reporter gene under the control of an IFN-stimulated response element (ISRE) containing MxA promoter.; assay type: functional; settings: 30 µM
[7] = molecular target: T4, Tyrosyl-tRNA synthetase, putative (Trypanosoma cruzi (strain CL Brener)) (UniProt Q4DSP6); test: Trypanosoma cruzi tyrosyl tRNA synthetase (TcYRS) _High Tyrosine SOP; assay type: functional; settings: 30 µM; note: in the data most compounds retested in dose-response had high values
T4 sequence (whole entry): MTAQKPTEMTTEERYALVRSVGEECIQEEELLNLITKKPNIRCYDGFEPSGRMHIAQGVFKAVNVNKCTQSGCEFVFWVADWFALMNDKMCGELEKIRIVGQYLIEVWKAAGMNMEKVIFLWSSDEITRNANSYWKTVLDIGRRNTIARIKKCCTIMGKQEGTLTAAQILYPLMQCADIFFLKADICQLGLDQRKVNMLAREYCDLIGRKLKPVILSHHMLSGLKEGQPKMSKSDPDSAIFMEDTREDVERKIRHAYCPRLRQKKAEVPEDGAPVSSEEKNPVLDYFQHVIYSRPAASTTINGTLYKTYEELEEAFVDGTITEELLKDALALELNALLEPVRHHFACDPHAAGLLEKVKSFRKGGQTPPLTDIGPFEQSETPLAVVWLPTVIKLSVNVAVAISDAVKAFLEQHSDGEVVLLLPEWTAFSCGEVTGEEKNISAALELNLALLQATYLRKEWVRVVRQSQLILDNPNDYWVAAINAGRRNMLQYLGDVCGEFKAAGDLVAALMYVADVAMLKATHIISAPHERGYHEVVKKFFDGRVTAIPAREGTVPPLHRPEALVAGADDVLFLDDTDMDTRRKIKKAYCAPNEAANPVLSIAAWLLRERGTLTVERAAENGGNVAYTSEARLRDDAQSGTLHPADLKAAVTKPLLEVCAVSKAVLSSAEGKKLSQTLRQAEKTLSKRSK

[8] = molecular target: T4, Tyrosyl-tRNA synthetase, putative (Trypanosoma cruzi (strain CL Brener)); test: Trypanosoma cruzi tyrosyl tRNA synthetase (TcYRS) SOP; assay type: functional; settings: 30 µM
[9] = molecular target: Chromo domain-containing protein 1 (Saccharomyces cerevisiae (strain ATCC 204508 / S288c) (Baker's yeast)) (UniProt P32657); test: ScCHD-1 Enzyme Inhibition Assay; assay type: functional; settings: 30 µM; note: in the data most compounds retested in dose-response had high values
Chromo domain-containing protein 1 (Saccharomyces cerevisiae (strain ATCC 204508 / S288c) (Baker's yeast)), sequence (P32657 whole entry, the tested form may be a part): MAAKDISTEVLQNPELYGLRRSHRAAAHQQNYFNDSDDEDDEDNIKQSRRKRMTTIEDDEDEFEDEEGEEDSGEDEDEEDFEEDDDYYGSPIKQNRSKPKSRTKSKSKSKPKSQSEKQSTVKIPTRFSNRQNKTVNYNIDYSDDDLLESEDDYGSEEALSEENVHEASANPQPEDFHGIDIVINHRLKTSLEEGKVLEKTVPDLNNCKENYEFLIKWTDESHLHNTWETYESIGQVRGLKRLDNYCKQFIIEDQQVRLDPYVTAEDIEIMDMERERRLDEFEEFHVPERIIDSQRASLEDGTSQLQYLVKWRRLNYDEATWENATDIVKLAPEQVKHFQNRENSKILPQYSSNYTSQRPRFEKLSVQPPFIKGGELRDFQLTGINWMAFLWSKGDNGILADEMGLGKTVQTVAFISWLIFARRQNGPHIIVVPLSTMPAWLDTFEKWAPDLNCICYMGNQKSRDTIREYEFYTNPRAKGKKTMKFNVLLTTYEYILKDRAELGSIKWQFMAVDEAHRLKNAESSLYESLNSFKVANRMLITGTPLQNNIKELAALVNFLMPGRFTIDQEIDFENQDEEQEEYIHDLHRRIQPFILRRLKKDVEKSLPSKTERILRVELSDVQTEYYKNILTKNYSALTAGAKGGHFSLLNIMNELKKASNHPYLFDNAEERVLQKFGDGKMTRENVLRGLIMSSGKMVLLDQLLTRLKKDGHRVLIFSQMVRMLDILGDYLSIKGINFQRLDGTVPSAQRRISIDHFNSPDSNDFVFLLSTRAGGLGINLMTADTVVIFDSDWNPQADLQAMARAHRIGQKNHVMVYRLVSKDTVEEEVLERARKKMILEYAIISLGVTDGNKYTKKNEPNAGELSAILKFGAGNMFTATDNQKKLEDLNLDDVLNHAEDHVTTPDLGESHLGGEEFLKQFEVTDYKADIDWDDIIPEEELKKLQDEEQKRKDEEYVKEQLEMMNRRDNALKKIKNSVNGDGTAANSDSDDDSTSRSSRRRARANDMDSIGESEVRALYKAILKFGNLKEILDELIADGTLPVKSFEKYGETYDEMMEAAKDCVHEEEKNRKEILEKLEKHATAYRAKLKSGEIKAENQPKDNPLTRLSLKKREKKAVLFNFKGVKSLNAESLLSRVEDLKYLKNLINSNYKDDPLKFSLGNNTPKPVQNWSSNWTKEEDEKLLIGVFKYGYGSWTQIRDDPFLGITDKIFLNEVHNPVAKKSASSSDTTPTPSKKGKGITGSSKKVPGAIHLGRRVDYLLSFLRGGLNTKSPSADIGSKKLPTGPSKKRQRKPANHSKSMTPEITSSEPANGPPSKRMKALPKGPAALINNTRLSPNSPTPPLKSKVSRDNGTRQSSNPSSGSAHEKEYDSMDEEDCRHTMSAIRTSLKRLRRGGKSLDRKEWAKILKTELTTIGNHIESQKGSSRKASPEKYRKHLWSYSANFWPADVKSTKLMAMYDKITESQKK

Protein translocase subunit SecA (Escherichia coli (strain K12)), sequence (P10408 whole entry): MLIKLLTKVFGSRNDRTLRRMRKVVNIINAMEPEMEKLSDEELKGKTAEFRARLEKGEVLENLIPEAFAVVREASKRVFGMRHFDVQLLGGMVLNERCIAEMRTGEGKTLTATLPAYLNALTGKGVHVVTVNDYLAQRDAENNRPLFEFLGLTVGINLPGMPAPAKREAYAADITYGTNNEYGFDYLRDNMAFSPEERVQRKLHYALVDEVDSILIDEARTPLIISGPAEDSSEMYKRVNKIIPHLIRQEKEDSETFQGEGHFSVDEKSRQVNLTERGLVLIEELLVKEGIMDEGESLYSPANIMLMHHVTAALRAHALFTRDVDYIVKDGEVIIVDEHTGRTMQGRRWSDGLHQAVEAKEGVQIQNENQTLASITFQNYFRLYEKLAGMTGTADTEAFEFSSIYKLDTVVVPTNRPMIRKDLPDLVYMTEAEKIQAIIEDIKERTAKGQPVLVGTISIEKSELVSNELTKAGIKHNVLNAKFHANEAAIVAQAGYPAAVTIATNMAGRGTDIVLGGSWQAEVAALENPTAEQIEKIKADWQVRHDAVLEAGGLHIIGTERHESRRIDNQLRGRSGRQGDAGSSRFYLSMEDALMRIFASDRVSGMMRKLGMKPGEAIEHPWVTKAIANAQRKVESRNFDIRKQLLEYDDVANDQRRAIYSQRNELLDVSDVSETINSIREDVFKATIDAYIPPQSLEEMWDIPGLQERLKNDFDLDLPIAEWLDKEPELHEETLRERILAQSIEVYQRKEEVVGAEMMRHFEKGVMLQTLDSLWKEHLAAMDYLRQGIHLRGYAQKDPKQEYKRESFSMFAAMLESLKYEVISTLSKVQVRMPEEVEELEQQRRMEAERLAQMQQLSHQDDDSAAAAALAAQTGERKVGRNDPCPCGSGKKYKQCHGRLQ
Sialic acid-binding Ig-like lectin 9 (Homo sapiens), sequence (Q9Y336 whole entry): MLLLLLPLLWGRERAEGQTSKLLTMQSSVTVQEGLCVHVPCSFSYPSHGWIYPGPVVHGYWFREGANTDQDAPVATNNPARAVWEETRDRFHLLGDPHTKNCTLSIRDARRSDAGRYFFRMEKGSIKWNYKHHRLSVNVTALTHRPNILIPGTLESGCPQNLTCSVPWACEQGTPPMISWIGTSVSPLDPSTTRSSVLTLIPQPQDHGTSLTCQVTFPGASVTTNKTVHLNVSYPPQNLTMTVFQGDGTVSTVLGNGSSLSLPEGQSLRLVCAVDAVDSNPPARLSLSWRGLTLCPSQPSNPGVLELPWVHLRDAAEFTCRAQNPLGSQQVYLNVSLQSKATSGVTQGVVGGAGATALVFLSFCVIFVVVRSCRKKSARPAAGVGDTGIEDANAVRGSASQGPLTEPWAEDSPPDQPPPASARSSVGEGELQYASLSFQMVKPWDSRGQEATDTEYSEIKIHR

Row | SMILES | Percent Effect [1] [%] | Percent Effect [2] [%] | Percent Effect [3] [%] | Percent Effect [4] [%] | Percent Effect (Trypanosoma cruzi) [%] | Percent Effect [5] [%] | Percent Effect [6] [%] | Percent Effect (Homo sapiens) [%] | Percent Effect [7] [%] | Percent Effect [8] [%] | Percent Effect [9] [%]
1 | CCn1cc(N2Cc3nc(N4CCN(C)CC4)ncc3C2=O)cn1 | -4.57 | 4 | 4.85 | 8.98 | -1.97 | -13.2 | 15.2 | -0.771 | 6.35 | 12.8 | -11.9
2 | Cc1cc(C)n(CC(=O)NC(Cc2ccsc2)c2ccccn2)c(=O)n1 (stereo not given) | -10.3 | 12.2 | -6.03 | 12.5 | 8.5 | -4.87 | 9.2 | -8.13 | 5.38 | 11.7 | -22.9
3 | CN(CCO)C[C@@H]1CN(C(=O)c2c(F)cccc2Cl)C[C@@H]1CO | -3.86 | 0 | 1.2 | 6 | -2.06 | 2.76 | 15.6 | 9.06 | 3.23 | 3.7 | -2.59
4 | CCc1noc(CN(C)Cc2ccc(N3CCCCC3)cc2)n1 | -2.48 | 2.6 | 0.261 | 13 | 3.83 | 15.2 | 13.5 | 5.54 | -6.45 | -8.64 | -6.82
5 | O=C(Nc1cccnc1)N1CCC(n2ccc(C(F)(F)F)n2)CC1 | -7.93 | 8.22 | -4.95 | 13 | 3.72 | -0.909 | 10.5 | 2.75 | 1.07 | 10 | -5.84
6 | c1cnnc(NCC2CN(Cc3cccc4c3OCCO4)CCO2)c1 (stereo not given) | -3.5 | 5.2 | 2.26 | 4.61 | 9.55 | -2.13 | 1.18 | 18.6 | 10.7 | 24.4 | -7.39
7 | CN(C(=O)c1cccc(C(=O)NCC(F)(F)F)c1)c1ccccc1 | -6.02 | -2.6 | -0.584 | 2.53 | -5.8 | -6.9 | 9.82 | 7.29 | -1.07 | -8.64 | 0.0055
8 | Cc1ccc(N2CCCN(C(=O)CC3CCCO3)CC2)nn1 (stereo not given) | -2.51 | 21.6 | -11.8 | 5.27 | 3.87 | -8.82 | 14.8 | 7.13 | -1.48 | 18.5 | -9.23
9 | COc1ccc(NC(=O)N2CCN(c3ncccn3)CC2)cn1 | -0.45 | 8.22 | 2.23 | -2.77 | -3.53 | 3.64 | 7.63 | 11.7 | 4.3 | 10 | -3.82
10 | CC(C(=O)N1CCCN(Cc2ccc(C#N)cc2)CC1)n1ccnc1 (stereo not given) | -3.9 | 15.8 | -24.4 | -5.95 | -6.01 | 1.15 | 17.2 | 29.1 | 4.41 | 12.2 | -7.57
11 | Cc1cnn(CC2CCCN2C(=O)CCc2ccsc2)c1 (stereo not given) | -4.66 | 7.79 | 3.01 | 4.3 | 3.82 | 2.32 | 0.242 | 15.8 | 1.91 | 7.06 | -15.5
12 | CN(Cc1ccco1)[C@@H]1CN(C(=O)c2ccnnc2)C[C@@H]2CCCO[C@@H]21 | -2.86 | 2.74 | -3.12 | 2.33 | 4.76 | 2.4 | 0.77 | -17.3 | 2.08 | 8.64 | 1.23
13 | O=c1ccc(-c2cccs2)nn1CN1CCCCCC1 | -4.24 | -4 | -3.16 | 2.9 | 3.54 | -3.35 | 7.21 | -1.68 | 7.41 | 10.3 | -5.05
14 | Cc1cnc(N2CCn3cc(CNC(=O)CC4CC4)nc3C2)nc1 | -3.53 | -2.67 | 7.96 | -5.68 | -2.76 | 2.1 | -6.78 | 10.1 | -8.51 | -16.7 | -5.33
15 | Cc1nonc1CN(C)CC1(O)CCCN(CCC2CCCCC2)C1=O (stereo not given) | 2.32 | 8 | -14.2 | -0.787 | 1.66 | 12.5 | 16.4 | 35.9 | 10.4 | 18.5 | -1.61
16 | Cc1cn(-c2ccccc2)nc1NS(=O)(=O)c1cc(C(=O)O)cs1 | -9.57 | -5.48 | -4.37 | 14.1 | -2.15 | -0.455 | 11.9 | 6.83 | -8.6 | -12.5 | -5.44
17 | Cc1nc(CN2CCN(C(=O)c3cc(C4CC4)on3)CC2)cs1 | -6.45 | 13 | 2.57 | 3.64 | -0.686 | 5.68 | 4.45 | -4.72 | 4.76 | 18.8 | -6
18 | CSC(C)(C)CNC(=O)NCCC1CCN(C)CC1 | -2.34 | 2.67 | -5.7 | -5.29 | 0.487 | -1.56 | 2.96 | 11.5 | 1.64 | 6.17 | 1.16
19 | CC(C)C(Sc1nnc(C2CC2)n1C1CC1)C(=O)NCc1cccnc1 (stereo not given) | 1.83 | -2.6 | -2.77 | 5.12 | 5.24 | -1.42 | 3.21 | -24.2 | 5.83 | 12.2 | -8.74
20 | O=C(NCc1cccs1)[C@H]1CC[C@@H]2[C@@H](CCN2c2ncccn2)O1 | -2.42 | 5.41 | -0.805 | -3.31 | 6.45 | -0.833 | 18.9 | 18.7 | 8.91 | 18.3 | -3.92
